Among the data in PubChem BioAssay (NCATS) are Potency values, retold here.

The target of experiment [1] is Aldehyde dehydrogenase, mitochondrial (Homo sapiens) (UniProt P05091). Briefly: qHTS for Inhibitors of the Aldehyde Dehydrogenase Family (ALDH2) Primary screen (AID 2061308). Also: nearly all actives have a fitted effect of over 55% in size. For orientation: In qHTS, concentration-response curves come from the screen itself.
Experiment [2] deals with Retinaldehyde dehydrogenase 3 (Homo sapiens) (UniProt P47895). The experiment is described as follows: qHTS for Inhibitors of the Aldehyde Dehydrogenase Family (ALDH1A3) Primary screen (AID 2061315).

Inconclusive results are not listed. A call without a number means that no potency is given here. Calls of active or inactive are those of the source. Calls follow the shape of the dose curve; as a rule, active = well fitted curve in the direction sought with a large enough effect; inconclusive = small, poorly fitted or top-dose-only effect, or another doubt; inactive = no such curve, though single readings can be large; an effect the other way counts as inactive or inconclusive.

Regarding `CC(C)c1ccccc1-c1nc(NCc2ccc(-c3cccnc3)cc2)c2ccccc2n1`, the Potency entry in experiment [1] and in experiment [2] was “inactive” each time.

As for `COc1cc(-c2ccc3ncnc(N(C)Cc4csc(C)n4)c3c2)cc(OC)c1OC`, the Potency result in experiment [1] and in experiment [2] was “inactive” in each case.

As for `C=C1C(=O)O[C@@H]2/C=C(/C)[C@@H](OC(C)=O)C/C=C(\C)C[C@@H](OC(=O)/C(=C/CO)CO)[C@@H]12`, the Potency result in experiment [1] and in experiment [2] was “inactive” in each case.

Regarding `Brc1ccc(-c2csc(N3CCOCC3)n2)cc1`, the Potency entry in experiment [1] and in experiment [2] was “inactive” throughout.

For `CCOc1ccc(CCNC(=O)c2cc3sccc3n2Cc2cccc(C)c2)cc1OCC`, the Potency entry in experiment [1] and in experiment [2] was “inactive” each time.

Regarding `CC(Nc1ccc([S+](=O)([O-])Nc2nccs2)cc1)c1ccccc1` (centres undefined), the Potency entry in experiment [1] and in experiment [2] was “inactive” throughout.

With `COc1ccc(C(=O)OCC#CCSc2nnc(-c3cccc4ccccc34)o2)cc1`, the Potency entry in experiment [1] and in experiment [2] was “inactive” each time.

As to `Cc1cc(C)nc(NC(=S)N2CCN(c3cc(Br)cc(C(F)(F)F)c3)CC2)c1`, the Potency entry in experiment [1] and in experiment [2] was “inactive” each time.

For `COc1ccnc(NC(=S)N2CCN(c3ccc4ccccc4n3)CC2)c1`, the Potency result in experiment [1] and in experiment [2] was “inactive” each time.

Turning to `NC(=O)c1ccc(O)c2ncccc12`, the Potency result in experiment [1] and in experiment [2] was “inactive” each time.

As to `CCOC(=O)c1cccc(-n2cnc(/C=C3\NC(=O)N(CC(=O)OC(C)(C)C)C3=O)c2)c1`, the Potency result in experiment [1] and in experiment [2] was “inactive” throughout.

As for `CC(C)(C)OC(=O)Nc1ncnc2c1C(c1ccccc1)c1c(ccc3ccccc13)O2` (centres undefined), the Potency entry in experiment [1] and in experiment [2] was “inactive” each time.

Consider `Cc1cc(C)n2ncc(C(=O)Nc3ccc4c(c3)CCC4)c2n1`, for which the Potency result in experiment [1] and in experiment [2] was “inactive” in each case.

Turning to `COc1ccccc1C(=O)OCC#CCSc1nnc(-c2cccc3ccccc23)o1`, the Potency result in experiment [1] and in experiment [2] was “inactive” each time.

For the molecule `Nc1ccc(NC(=O)Nc2nnc(-c3ccncc3)s2)cc1C(F)(F)F`, the Potency entry in experiment [1] and in experiment [2] was “inactive” each time.

In the case of `O=C(CNC(=O)c1cccc(Cl)c1)OC(C(=O)Nc1cc(C(F)(F)F)ccc1Cl)c1ccccc1` (centres undefined), the Potency entry in experiment [1] and in experiment [2] was “inactive” in each case.

Turning to `Cc1ccccc1C(=O)N1CCc2cc(-c3ccnc(NC(=O)Cc4ccccc4)n3)ccc21`, the Potency entry in experiment [1] and in experiment [2] was “inactive” each time.

Regarding `N#Cc1nc(Nc2cc(F)cc(Cl)c2)nc(NC2CCCC2)n1`, the Potency entry in experiment [1] and in experiment [2] was “inactive” in each case.

For the molecule `Cc1nc(N2CCOCC2)c2nc(-c3ccccc3)n(CCN(C)C)c2n1`, the Potency entry in experiment [1] and in experiment [2] was “inactive” each time.

As for `Cc1nc2ccc(Nc3nc(-c4ccncc4)nc4ccccc34)cc2s1`, the Potency entry in experiment [1] and in experiment [2] was “inactive” each time.

As to `Cc1cc(-c2cnc(N)c3c(-c4ccc5scnc5c4)csc23)n(C)n1`, the Potency entry in experiment [1] and in experiment [2] was “inactive” throughout.

Take `O=C1CCCC2=C1C1(CCCCC1)N=C(Nc1nc3ccccc3o1)N2`: the Potency entry in experiment [1] and in experiment [2] was “inactive” throughout.

As for `N[C@H](C(=O)Nc1ccc(Cl)cc1C(=O)c1ccc[nH]1)c1ccccc1`, the Potency entry in experiment [1] and in experiment [2] was “inactive” throughout.

For the molecule `NC(=O)c1ccnc2c(O)cccc12`, the Potency entry in experiment [1] and in experiment [2] was “inactive” each time.

On to `O=C1CCc2cc(S(=O)(=O)Nc3ccc(F)c(Cl)c3)c(F)cc2N1`, for which the Potency entry in experiment [1] and in experiment [2] was “inactive” throughout.

Take `O=S(=O)(NCc1cccc2ccccc12)c1cc(Cl)c(Oc2cccc(N3CCNCC3)c2)s1`: the Potency result in experiment [1] and in experiment [2] was “inactive” in each case.

As to `COc1cc(-c2nc(Nc3ccc(F)c(F)c3)c3ccccc3n2)cc(OC)n1`, the Potency entry in experiment [1] and in experiment [2] was “inactive” in each case.

With `CC1=C(C(=O)Nc2ccccc2Cl)C(c2ccccc2Br)N=C(Nc2nc3ccccc3o2)N1` (centres undefined), the Potency result in experiment [1] and in experiment [2] was “inactive” in each case.

On to `COc1ccc(NC(=S)N2CCN(c3cccc(C(F)(F)F)c3)CC2)nc1`, for which the Potency entry in experiment [1] and in experiment [2] was “inactive” throughout.

Turning to `O=C(Oc1cccnc1)c1cccs1`, the Potency entry in experiment [1] and in experiment [2] was “inactive” each time.

For `CC(=O)Nc1sc2c(c1-c1ccc3nonc3c1)CCNC2`, the Potency entry in experiment [1] and in experiment [2] was “inactive” each time.

On to `Cc1cc(NC(=O)c2csc(NC(=O)Cc3ccc(Cl)c(Cl)c3)n2)no1`, for which the Potency entry in experiment [1] and in experiment [2] was “inactive” in each case.

Turning to `COc1ccc2ncnc(NCC3CCCO3)c2c1-c1ccc2c(c1)OCO2` (centres undefined), the Potency entry in experiment [1] and in experiment [2] was “inactive” throughout.

Turning to `Cn1nnnc1Sc1ncnc2scc(-c3ccc(Br)cc3)c12`, the Potency result in experiment [1] and in experiment [2] was “inactive” throughout.

Regarding `COc1ccc(C2=Nn3c(nnc3-c3ccc(OC)cc3OC)SC2)c(OC)c1`, the Potency result in experiment [1] and in experiment [2] was “inactive” throughout.

Turning to `O=S(=O)(c1cccc(Cl)c1)N1CCN(S(=O)(=O)c2ccc3c(c2)OCCO3)CC1`, the Potency result in experiment [1] and in experiment [2] was “inactive” in each case.

As for `Cc1ccc(Cl)cc1NS(=O)(=O)c1cc2c(cc1Cl)CCC(=O)N2`, the Potency result in experiment [1] and in experiment [2] was “inactive” each time.

Turning to `CCCCC(OC(=O)CNC(=O)c1ccccc1)C(=O)Nc1cc(C(F)(F)F)ccc1Cl` (centres undefined), the Potency result in experiment [1] and in experiment [2] was “inactive” each time.

Turning to `Cn1c2cc(C#N)sc2c2cnn(Cc3ccc(F)cc3)c(=O)c21`, the Potency entry in experiment [1] and in experiment [2] was “inactive” in each case.

Take `O=S(=O)(NC1CCC(CNS(=O)(=O)c2c(F)cccc2F)CC1)c1ccc2c(c1)OCCO2` (centres undefined): the Potency entry in experiment [1] and in experiment [2] was “inactive” in each case.

Turning to `Cc1ccc(S(=O)(=O)NC(N)=NCCC[C@@H](N)C(=O)Nc2cc(C(F)(F)F)ccc2Cl)cc1`, the Potency entry in experiment [1] and in experiment [2] was “inactive” in each case.

As for `COc1ccc(OC)c(C2=Nn3c(nnc3-c3ccc(OC)c(OC)c3)SC2)c1`, the Potency result in experiment [1] and in experiment [2] was “inactive” in each case.
